Data on eight compounds can be found in PubChem BioAssay.

Test [1] is described as follows: P. berghei load reduction in hepatocytes – cell-based, HepG2, luciferase luminescence, HepG2 viability, primary screen (AID 624349; in the data active = parasite load remaining mostly below about 12%, no sharp cut-off; inactive = mostly above about 10%;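 also: 100% = mean of DMSO negative control wells on the same plate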). The following applies: P. berghei liver stage in HepG2, luciferase luminescence, concentration not given here; parasite load remaining: stronger effect = lower value; viability: measured here: HepG2 viability without parasites.
A short description of test [2]: EMT-state selective cytotoxicity in co-culture – imaging, PC-3E GFP, TEM4-18 mCherry, primary screen (AID 1345086).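 As to all read-outs here: cells exposed to compound for 72 h before imaging.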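 As to red/green cell ratio (normalised): normalised mesenchymal count divided by normalised epithelial count so high means epithelial killing.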 The conditions noted are these: PC-3E GFP / TEM4-18 mCherry co-culture, imaging cell counts, at 1 µM; for red/green cell ratio (normalised): actives lie on both sides, counts scaled to control wells, 1 = unselective.
Test [3] in a line: viability loss with induced miR-34 in A549 – imaging, A549 dox-inducible miR-34, nuclei and caspase counts, primary screen (AID 1347080;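 active = compounds whose cell count with miR-34 switched on is under 0.7 times the count with it off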). The following applies: A549 miR-34 inducible, Hoechst nuclei count, 48 h.
For test [4], the target named is NAD(+) hydrolase SARM1 (Homo sapiens) (UniProt Q6SZW1). As to the kind of experiment: blocking NAD cleavage by SARM1 SAM-TIR – cell lysate, NAD-Glo luminescence (AID 1508614;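 active = compound whose remaining NAD level is above about 45 nM, limit read from the data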;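 also: higher remaining NAD means stronger inhibition of SARM1 NADase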). The conditions noted are these: SAM-TIR HEK293T lysate NADase, at 1 µM, stronger effect = higher value.
NAD(+) hydrolase SARM1 (Homo sapiens), sequence (Q6SZW1 whole entry, looked up, the tested form may be a part): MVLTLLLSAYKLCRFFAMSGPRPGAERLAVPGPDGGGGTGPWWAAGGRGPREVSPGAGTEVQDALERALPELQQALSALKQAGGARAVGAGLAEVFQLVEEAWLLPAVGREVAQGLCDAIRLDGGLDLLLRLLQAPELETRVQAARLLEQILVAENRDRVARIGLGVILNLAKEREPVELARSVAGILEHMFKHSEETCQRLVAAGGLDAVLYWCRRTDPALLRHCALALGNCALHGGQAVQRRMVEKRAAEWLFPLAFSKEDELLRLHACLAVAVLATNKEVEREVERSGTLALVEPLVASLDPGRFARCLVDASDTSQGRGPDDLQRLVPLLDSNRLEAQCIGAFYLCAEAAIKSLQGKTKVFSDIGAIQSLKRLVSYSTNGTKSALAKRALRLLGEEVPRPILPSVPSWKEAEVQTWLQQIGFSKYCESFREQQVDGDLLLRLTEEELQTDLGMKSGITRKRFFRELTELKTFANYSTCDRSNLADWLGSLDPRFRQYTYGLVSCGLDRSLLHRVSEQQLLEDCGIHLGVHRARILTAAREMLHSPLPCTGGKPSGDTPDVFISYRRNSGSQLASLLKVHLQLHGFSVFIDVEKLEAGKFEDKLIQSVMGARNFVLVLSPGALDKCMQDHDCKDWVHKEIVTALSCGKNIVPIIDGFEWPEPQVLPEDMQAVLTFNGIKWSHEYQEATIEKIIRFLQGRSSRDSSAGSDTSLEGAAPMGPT
In test [5] the target is Mitogen-activated protein kinase 7 (Homo sapiens) (UniProt Q13164). As to the kind of experiment: Gal4-ERK5 driven luciferase induction – cell-based, HTS, primary screen (AID 1508626;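 active = luciferase signal above three times the same-plate solvent-only control wells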;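 also: luciferase driven by Gal4-ERK5 fusion binding five Gal4 sites before minimal TATA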). The conditions noted are these: HeLa Gal4-ERK5 transactivation, 18 h, at 5 µM, stronger effect = higher value.
Mitogen-activated protein kinase 7 (Homo sapiens), sequence (Q13164 whole entry, looked up, the tested form may be a part): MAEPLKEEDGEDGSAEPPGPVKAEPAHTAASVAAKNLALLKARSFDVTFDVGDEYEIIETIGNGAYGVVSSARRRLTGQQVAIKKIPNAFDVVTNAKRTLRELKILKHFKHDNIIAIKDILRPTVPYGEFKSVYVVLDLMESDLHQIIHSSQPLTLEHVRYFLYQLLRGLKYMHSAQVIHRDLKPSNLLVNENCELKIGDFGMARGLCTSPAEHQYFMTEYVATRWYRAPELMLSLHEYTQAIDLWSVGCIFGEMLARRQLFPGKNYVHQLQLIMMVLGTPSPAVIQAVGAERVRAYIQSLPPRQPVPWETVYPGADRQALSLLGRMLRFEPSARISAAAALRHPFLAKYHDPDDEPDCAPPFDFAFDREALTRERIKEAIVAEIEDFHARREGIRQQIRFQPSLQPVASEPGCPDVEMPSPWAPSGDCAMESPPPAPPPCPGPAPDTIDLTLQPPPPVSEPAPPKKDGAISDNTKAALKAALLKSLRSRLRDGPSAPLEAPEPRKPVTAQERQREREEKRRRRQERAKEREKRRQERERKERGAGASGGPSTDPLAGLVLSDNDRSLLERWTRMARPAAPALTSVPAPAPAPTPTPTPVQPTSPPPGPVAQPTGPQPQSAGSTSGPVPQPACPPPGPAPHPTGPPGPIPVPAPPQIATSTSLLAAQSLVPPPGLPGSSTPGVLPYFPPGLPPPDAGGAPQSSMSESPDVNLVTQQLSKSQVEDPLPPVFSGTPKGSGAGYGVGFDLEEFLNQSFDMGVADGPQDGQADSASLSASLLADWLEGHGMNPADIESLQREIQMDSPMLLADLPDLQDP
A short description of test [6]: blockers of polyQ-driven CASP3 activation – cell-based (AID 1583). The following applies: polyglutamine-induced caspase-3 activation, cell assay; stronger effect = higher value;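 tested at 10 µM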.
The nature of test [7]: yeast 75Q aggregation reduction – 75Q-TubU reporter (AID 1593). The conditions noted are these: Yeast 75Q polyglutamine aggregation reporter.
Test [8] in a line: restoration of touch response, mutant HTT neurons – whole organism, C. elegans mechanosensory neurons, N-terminal huntingtin (AID 1599). The following applies: C. elegans polyQ-huntingtin mechanosensory neurons, stronger effect = higher value.
The nature of test [9]: blockers of cytochrome c efflux from mitochondria – biochemical, purified mitochondria (AID 1603).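 Also: mouse liver mitochondria challenged with calcium chloride; signal normalized to the plate average as 100%.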 The following applies: stronger effect = lower value.
Test [10] in a line: polyglutamine aggregate formation blockers (AID 1604). The following applies: polyglutamine-induced protein aggregation inhibition assay; stronger effect = higher value; tested at 2.5 µM.
Test [11] can be described thus: rescue of PC12 cells from polyQ htt toxicity – LDH release (AID 1610). The following applies: PC12 mutant huntingtin toxicity, final LDH at 4 uM, stronger effect = lower value. In general terms: LDH leaks from cells whose membrane has failed.
A short description of test [12]: glutamate transport activators, MN-1 cells, MN-1 cell line (AID 1612).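 Also: tested at 1 µM final; 0% = mean of DMSO vehicle wells on each plate; positive means more glutamate uptake than control and negative means less.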 The conditions noted are these: MN-1 motor neuron cells, stronger effect = higher value.
Test [13] is described as follows: GFP-Q80 aggregate reduction, neuronal-like cells, cell-based, NGF-treated PC12, GFPQ80 (AID 1614).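 Also: lower means fewer inclusions and 0 means no inclusions at all.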 The following applies: PC12 NGF-treated GFP-polyQ80 inclusion reduction.
A short description of test [14]: 75Q-TubH aggregate inhibition, S. cerevisiae, yeast (AID 1616). The conditions noted are these: S. cerevisiae 75Q-TubH polyglutamine aggregation suppression; stronger effect = higher value.
Where [15] appears, read: measured here: epithelial PC-3E GFP cell survival.
Setting [16] is: measured here: mesenchymal TEM4-18 mCherry cell survival.
Where [17] appears, read: stronger effect = lower value, cell number ratio, induced over uninduced.
The mark [18] stands for this setting: measured here: relative caspase fold change +Dox/-Dox.
[19] abbreviates: measured here: total cells with miR-34 induction, stronger effect = lower value.
Setting [20] is: measured here: total cells without miR-34 induction.

Values joined by “and” are separate entries in the source; they are usually repeats but may differ in a detail not shown here. Identical values can stand only once. Results filed as inconclusive are left out. For some assays here: Results with a measured potency or affinity are listed apart. Active and inactive are the calls of the source.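 The calls were made as follows, unless noted: active = compounds killing one labelled cell type while sparing the other, by normalised counts and ratio limits, not self-fluorescent; inactive = the rest.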

The term viability denotes a read-out of living cells in per cent, often relative to untreated cells. With `FC(F)(F)COCC(F)(F)F`, the parasite load remaining in [1] is 45.8% (inactive). Moreover, in [1], the viability was 107%. The red/green cell ratio (normalised) in [2] is 0.7 (inactive). Moreover, the normalised cell number in test [2] (setting [15]) is 1.25; in test [2] (setting [16]), 0.88. Further, the fold change was 0.879 (inactive) in [3] (setting [17]) and 0.825 in test [3] (setting [18]). The results for the cell count in test [3] (setting [19]) and in test [3] (setting [20]) were 10400 and 11900, respectively. Moreover, the remaining NAD in test [4] was 10 nM (inactive). For the same compound, in test [5], the luciferase signal is 60 AU (inactive).
For `C=CCCCCCCCCC(=O)[O-].C=CCCCCCCCCC(=O)[O-].[Zn+2]`, the parasite load remaining in test [1] is 88.8% (inactive). Moreover, the viability in [1] is 94.5%. The red/green cell ratio (normalised) in test [2] was 1.08 (inactive). Further, the normalised cell number was 0.98 in test [2] (setting [15]) and 1.05 in test [2] (setting [16]). Further, the fold change in test [3] (setting [17]) was 0.86 (inactive); in [3] (setting [18]) it was 4.55. The cell count in test [3] (setting [19]) is 11700; in test [3] (setting [20]), 13600. Moreover, the remaining NAD in [4] is 10 nM (inactive). In test [5], the luciferase signal was 48 AU (inactive).
For the compound `C[C@H]1CC2C3CCC4=CC(=O)C=C[C@]4(C)[C@@]3(F)[C@@H](O)C[C@]2(C)[C@@]1(O)C(=O)COP(=O)(O)O` (some centres not stated), in test [2], the red/green cell ratio (normalised) is 1.28 (inactive). Moreover, the normalised cell number stood at 1.37 in [2] (setting [15]) and 1.75 in test [2] (setting [16]). In addition, the results for the fold change in test [3] (setting [17]) and in [3] (setting [18]) were 0.873 (inactive) and 1.02, respectively. Further, the cell count was 6310 in [3] (setting [19]) and 7220 in test [3] (setting [20]). Besides, in [5], the luciferase signal was 92 AU (inactive).
The inhibition is the percentage by which the read-out fell short of the control. Compound `CN[C@@H]1[C@H](OC2[C@H](O[C@H]3[C@H](O)[C@@H](O)[C@H](N=C(N)N)[C@@H](O)[C@@H]3N=C(N)N)O[C@@H](C)[C@]2(O)C=O)O[C@@H](CO)[C@H](O)[C@H]1O` (some centres not stated) gave an inhibition in [6] of 11%. The compound also gave a score in test [7] of 1.53. Further, the rescue above control in [8] worked out at 0.21. Besides, in test [9], the cytochrome c release ratio was determined as 1.12. In test [10], this compound had an inhibition of aggregation of 65.1%. This compound gave a normalised LDH release in test [11] of 0.965. Moreover, in test [12], the glutamate uptake change worked out at 10.8%. Moreover, the inclusion score in test [13] came out at 1.5. The aggregation suppression score in test [14] turned out to be 1.33. In addition, the parasite load remaining in test [1] was 83% (inactive) and 43.9% (inactive). For the same compound, the viability in test [1] is 71.2% and 98.6%. Besides, the red/green cell ratio (normalised) in test [2] was 1.2 (inactive). The normalised cell number came out at 1.02 in test [2] (setting [15]) and 1.22 in test [2] (setting [16]). Also, the figures for the fold change in test [3] (setting [17]) and in test [3] (setting [18]) were 0.885 (inactive) and 2.64, respectively. In addition, the cell count is 11600 in test [3] (setting [19]) and 13100 in test [3] (setting [20]).
As for `C[C@@H]1O[C@@H](OC[C@H]2OC(Oc3c(-c4ccc(O)c(O)c4)oc4cc(O)cc(O)c4c3=O)[C@H](O)[C@@H](O)[C@@H]2O)[C@H](O)[C@H](O)[C@H]1O` (some centres not stated), the parasite load remaining in test [1] was 80% (inactive). In addition, the viability in test [1] was determined as 104%. For the same compound, the red/green cell ratio (normalised) in [2] was 1.05 (inactive). Besides, the normalised cell number in test [2] (setting [15]) is 0.95; in test [2] (setting [16]), 0.99. The values for the fold change in test [3] (setting [17]) and in test [3] (setting [18]) were 0.911 (inactive) and 2.84, respectively. Further, the cell count in [3] (setting [19]) turned out to be 11500; in [3] (setting [20]), 12600. For the same compound, the luciferase signal in [5] was 56 AU (inactive).
`CCC(=O)O[C@H](CC(=O)O)C[N+](C)(C)C`: in test [2], the red/green cell ratio (normalised) is 1.18 (inactive). Moreover, the figures for the normalised cell number in [2] (setting [15]) and in test [2] (setting [16]) were 1.03 and 1.22, respectively. The fold change in test [3] (setting [17]) is 0.986 (inactive); in test [3] (setting [18]) it was 0.77. The cell count in test [3] (setting [19]) came out at 8930; in test [3] (setting [20]) it was 9060. Also, the remaining NAD in [4] is 10 nM (inactive).
Turning to `Cc1ccc(S(=O)(=O)NCl)cc1`, in test [2], the red/green cell ratio (normalised) was 0.85 (inactive). Also, the figures for the normalised cell number in [2] (setting [15]) and in test [2] (setting [16]) were 0.97 and 0.83, respectively. Also, the fold change in [3] (setting [17]) was 0.925 (inactive); in test [3] (setting [18]), 0.99. Also, the cell count in test [3] (setting [19]) is 8910; in test [3] (setting [20]), 9630. In test [4], the remaining NAD was 10 nM (inactive).
`CC1(C)O[C@@H]2CC3C4C[C@H](F)C5=CC(=O)C=CC5(C)C4C(O)CC3(C)[C@]2(C(=O)CO)O1` (some centres not stated): the inhibition in test [6] was found to be 7.08%. The compound also displayed a score in test [7] of 1.24. In test [8], this compound showed a rescue above control of 14.2. Moreover, the cytochrome c release ratio in test [9] amounted to 1.01. This compound also gave an inhibition of aggregation in test [10] of 73%. In [11], this compound gave a normalised LDH release of 0.689. The same compound yielded a glutamate uptake change in [12] of 41.4%. The compound further had an inclusion score in test [13] of 2. The compound also yielded an aggregation suppression score in [14] of 0.735. Moreover, the parasite load remaining in test [1] was 131% (inactive) and 75.5% (inactive). The viability in test [1] was 60.7% and 91.7%. Besides, in test [2], the red/green cell ratio (normalised) was 1.23 (inactive). The normalised cell number in test [2] (setting [15]) was found to be 1.12; in [2] (setting [16]), 1.38. Further, the fold change was 0.878 (inactive) in test [3] (setting [17]) and 1.79 in test [3] (setting [18]). Further, the cell count in test [3] (setting [19]) worked out at 7120; in [3] (setting [20]), 8110.
